From PubChem BioAssay (EPA / NIEHS)
Results filed as inconclusive are left out. Calls of active or inactive are those of the source. Rule for the calls: active = hit-call score of the fitted dose curve at least 0.9, where 1 is the maximum; inconclusive = response in the unintended direction; inactive = score below 0.9.

Assay: ACEA_ER_AUC_viability: ACEA Biosciences xCELLigence Real-Time Cell Analysis on Estrogen Receptor Agonism for Viability (AID 2283782);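 note: continuous compound exposure with impedance area under curve over 80 h; hit means loss of impedance signal meaning reduced cell growth or viability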
In short: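 T47D cells preconditioned in phenol red-free RPMI with charcoal-stripped FBS, then dosed with 8-point 1:4 series from 100 uM (up to 0.5% DMSO). Impedance monitored up to ~80 h; area-under-curve loss versus DMSO taken as viability.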

Row | SMILES | outcome | AC50
1 | O=C(Cl)c1c(Cl)c(Cl)c(C(=O)Cl)c(Cl)c1Cl | inactive | 
2 | CC1(C)C(=O)N(CO)C(=O)N1CO | inactive | 
3 | C=C(C)C1CC=C(C)C(OC(C)=O)C1 (stereo not given) |  | 81.5 µM (active)
4 | c1ccc2sc(SSN3CCOCC3)nc2c1 |  | 84.8 µM (active)
5 | Cc1ccc2c(c1)CCCN2 | inactive | 
6 | CCOC(=O)CC(=O)c1ccccc1 |  | 50 µM (active)
7 | COC(Cc1ccccc1)OC |  | 67 µM (active)
8 | CC(C)=NNC(N)=S |  | 82.4 µM (active)
9 | CCN(CC)c1cccc(C)c1 |  | 27.9 µM (active)
10 | CCCCCCCCCCCC(C)=O |  | 66.7 µM (active)
